Test results as given in a collection of fitness landscapes (doi:10.1016/j.celrep.2020.107928).
Whole data set: some 81,000 sequences, median “one-hybrid fitness for binding NBS DNA” near -0.1, cut for the highest 2% near 0.36. This excerpt belongs to a sample that is enriched for the highest values.

B1: Caulobacter ParB omega fusion; a variant is named by its letters at X, in order, B8GW30 (parent)
chain: MESVVVGEPGMSEGRRGLGRGLSALLGEVDAAPAQAPGEQLGGSREAPIEILQRNPDQPRRTFREEDLEDLSNSIREKGVLQPILVRPSPDTAGEYQIVAGERAWRAAQRAGLKTVPIMVRELDDLAVLEIGIIENVQRADLNVLEEALSYKVLMEKFERTQENIAQTIGKSXSHVANXMRLLXLPDEVQSYLVSGELTAXHARAIAAAADPVALAKQIIEGGLSVRETEALARKAPNLSAGKSKGGRPPRVKDTDTQALESDLSSVLGLDVSIDHRGSTGTLTITYATLEQLDDLCNRLTRGI

Variants of: B1
Assay: one-hybrid fitness for binding NBS DNA (the Noc-binding site; scaled: cognate 1, non-cognate 0); higher = stronger binding
Settings: with NBS DNA site
How it was run: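 Pre- and post-selection plasmids were Illumina-sequenced, three replicate libraries were pooled, and any variant with under 10 reads was removed. The libraries were Caulobacter ParB with four specificity codons randomised, selected in E. coli USO through a HIS3 reporter whose site is 19 bp from the promoter. Cells grew 48 hours at 37°C on M9 without histidine, with 0.1 mM IPTG and 5 mM 3-AT. Fitness is the log change in variant-to-wild-type read ratio, rescaled against cognate and non-cognate.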

Row | Variant | one-hybrid fitness for binding NBS DNA
1 | TTDR | ≤ 0.2
2 | TTKR | 0.372
3 | TTYR | ≤ 0.2
4 | TTVR | ≤ 0.2
5 | TCKR | 0.262
6 | TTRR | 0.378
7 | LKIL | ≤ 0.2
8 | PMKT | ≤ 0.2
9 | LRKL | ≤ 0.2
10 | DLDT | ≤ 0.2
11 | NAVF | ≤ 0.2
12 | TRTI | ≤ 0.2
13 | AVGC | ≤ 0.2
14 | RRVT | 0.755
15 | RRKW | 0.351
16 | RRKT | 0.814
17 | RCVT | 0.319
18 | RGKT | 0.24
19 | GGMT | ≤ 0.2
20 | TPSP | ≤ 0.2
21 | YMFT | ≤ 0.2
22 | KRVR | 0.456
23 | KLKR | 0.319
24 | KRKR | 0.849
25 | DRKR | 0.238

Row | Variant | one-hybrid fitness for binding NBS DNA
26 | KCVR | ≤ 0.2
27 | DRVR | ≤ 0.2
28 | IHAG | ≤ 0.2
29 | CWRR | ≤ 0.2
30 | HRDS | ≤ 0.2
31 | RKDS | 0.412
32 | RKNN | ≤ 0.2
33 | RKND | ≤ 0.2
34 | RKNS | 0.606
35 | RKDP | ≤ 0.2
36 | RKDD | ≤ 0.2
37 | FIER | ≤ 0.2
38 | PSMI | ≤ 0.2
39 | EAPR | 0.408
40 | EAIR | ≤ 0.2
41 | EAPF | 0.532
42 | EAPS | ≤ 0.2
43 | EAPH | ≤ 0.2
44 | ECPR | ≤ 0.2
45 | HVLW | ≤ 0.2
46 | ITMG | ≤ 0.2
47 | VHNR | ≤ 0.2
48 | LWVP | ≤ 0.2
49 | VKGG | ≤ 0.2
50 | EIGT | ≤ 0.2

Row | Variant | one-hybrid fitness for binding NBS DNA
51 | RTQC | ≤ 0.2
52 | RTIT | 0.352
53 | RTYT | 0.494
54 | RTST | 0.565
55 | RTQT | 0.537
56 | RTQM | ≤ 0.2
57 | RTSH | 0.207
58 | RTET | 0.234
59 | RTPT | 0.201
60 | RTWT | 0.356
61 | RTRT | 0.704
62 | RTSP | ≤ 0.2
63 | GGKA | ≤ 0.2
64 | AFLS | ≤ 0.2
65 | RKPM | ≤ 0.2
66 | QSHF | ≤ 0.2
67 | CTPF | ≤ 0.2
68 | PLPM | ≤ 0.2
69 | KIKM | ≤ 0.2
70 | HHNR | ≤ 0.2
71 | NSTM | ≤ 0.2
72 | RTGC | ≤ 0.2
73 | RTGT | 0.575
74 | RTGG | ≤ 0.2
75 | YFNT | ≤ 0.2

Row | Variant | one-hybrid fitness for binding NBS DNA
76 | RRDK | ≤ 0.2
77 | RRYK | 0.202
78 | RRSK | 0.378
79 | RRRK | 0.41
80 | RSSK | ≤ 0.2
81 | RCSK | ≤ 0.2
82 | MRQS | ≤ 0.2
83 | MFRF | ≤ 0.2
84 | LRHC | ≤ 0.2
85 | KHAS | ≤ 0.2
86 | CVNW | ≤ 0.2
87 | REMW | ≤ 0.2
88 | IEPS | ≤ 0.2
89 | AEIR | ≤ 0.2
90 | IEPR | 0.427
91 | AEPR | 0.408
92 | TEPR | ≤ 0.2
93 | IEYR | ≤ 0.2
94 | LSRY | ≤ 0.2
95 | SFFN | ≤ 0.2
96 | EDND | ≤ 0.2
97 | AQKT | ≤ 0.2
98 | RRID | ≤ 0.2
99 | RRPR | 0.605
100 | RCIR | 0.294

Row | Variant | one-hybrid fitness for binding NBS DNA
101 | RCPR | ≤ 0.2
102 | RRIR | 0.686
103 | RRPP | ≤ 0.2
104 | WWTF | ≤ 0.2
105 | WLEG | ≤ 0.2
106 | FKSG | ≤ 0.2
107 | IVTP | ≤ 0.2
108 | PVGL | ≤ 0.2
109 | RHMD | ≤ 0.2
110 | RHMS | 0.386
111 | RPMS | ≤ 0.2
112 | RHMH | ≤ 0.2
113 | RTMS | 0.452
114 | RCMS | 0.412
115 | RKMN | ≤ 0.2
116 | RSMS | 0.351
117 | RKMS | 0.586
118 | RTMH | ≤ 0.2
119 | RKMD | ≤ 0.2
120 | RTMD | ≤ 0.2
121 | WRRW | ≤ 0.2
122 | DIYS | ≤ 0.2
123 | HNSK | ≤ 0.2
124 | TLTK | ≤ 0.2
125 | QTDH | 0.335

Row | Variant | one-hybrid fitness for binding NBS DNA
126 | QTNH | 0.495
127 | QTNS | 0.629
128 | QTDS | 0.331
129 | QCNQ | 0.222
130 | QTNF | 0.244
131 | QTDQ | ≤ 0.2
132 | QTNY | 0.431
133 | QTNQ | 0.377
134 | QTDY | ≤ 0.2
135 | QTNN | 0.327
136 | QSNY | ≤ 0.2
137 | HFFR | ≤ 0.2
138 | RCTP | ≤ 0.2
139 | EWRC | ≤ 0.2
140 | YVHE | ≤ 0.2
141 | VDSG | ≤ 0.2
142 | HSAM | ≤ 0.2
143 | VVYR | ≤ 0.2
144 | RTAP | ≤ 0.2
145 | RSAP | ≤ 0.2
146 | RPAW | ≤ 0.2
147 | RSAD | ≤ 0.2
148 | RMAH | ≤ 0.2
149 | RSAW | ≤ 0.2
150 | RMAN | ≤ 0.2

Row | Variant | one-hybrid fitness for binding NBS DNA
151 | RSAS | 0.424
152 | RTAD | ≤ 0.2
153 | RTAS | 0.454
154 | RCAW | 0.431
155 | RMAS | 0.405
156 | SWHQ | ≤ 0.2
157 | IRHW | ≤ 0.2
158 | EMAM | ≤ 0.2
159 | DYQG | ≤ 0.2
160 | TGTL | ≤ 0.2
161 | WNAL | ≤ 0.2
162 | RIAS | 0.345
163 | RCAS | 0.476
164 | RAAS | 0.368
165 | RAAH | ≤ 0.2
166 | RHAS | 0.433
167 | RHAN | ≤ 0.2
168 | RLAH | ≤ 0.2
169 | RLAS | 0.383
170 | RLAP | ≤ 0.2
171 | RHAP | ≤ 0.2
172 | RAAD | ≤ 0.2
173 | RPAS | ≤ 0.2
174 | TIIA | ≤ 0.2
175 | APSV | ≤ 0.2

Row | Variant | one-hybrid fitness for binding NBS DNA
176 | HMQC | ≤ 0.2
177 | LRDK | ≤ 0.2
178 | SENT | ≤ 0.2
179 | LQVS | ≤ 0.2
180 | PPFG | ≤ 0.2
181 | RSHK | ≤ 0.2
182 | QQTH | 0.264
183 | QQTP | ≤ 0.2
184 | QQTN | ≤ 0.2
185 | QQTR | 0.648
186 | QQTS | 0.433
187 | QQTC | ≤ 0.2
188 | QQTT | 0.464
189 | QQTF | ≤ 0.2
190 | QQTD | ≤ 0.2
191 | WSIE | ≤ 0.2
192 | GCAR | ≤ 0.2
193 | RQSC | ≤ 0.2
194 | YATR | ≤ 0.2
195 | SEFT | ≤ 0.2
